# HT1080 IDH1KD tx = qHTS for induction of synthetic lethality in tumor cells producing 2HG: qHTS for the HT-1080-IDH1KD cell line | Potency, µM (doses to about 46.1 µM), for the others: at the highest dose activity, negative = toxicity, hits mostly cytotoxic | 360,000 compounds, 2% hits | HT-1080 IDH1 knockdown viability, ATP luminescence, 48 h;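 further: 0% = DMSO wells and -100% = cell-free medium wells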
#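 Viability of IDH1-knockdown HT-1080 fibrosarcoma cells was assessed by CellTiter-Glo after 48 h at 37 °C with titrated compound; concentration-effect curves were classified by fit quality and response size.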
# HepG2 viability = qHTS for Inhibitors of TGF-b: Cytotox Counterscreen. HepG2 CAGA-GFP viability, ATP luminescence, 18 h. 410,000 compounds, 0.76% hits. Potency, µM (doses to about 46.1 µM), inactives show top-dose activity change, negative = cytotoxicity, usual class: cytotoxic
#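 CellTiter-Glo luminescence gave cytotoxicity after 18 hours at 37 degrees C. The cells were HepG2 CAGA-GFP in 1% FBS DMEM, stimulated with 500 pg/mL TGF-beta after compound addition. %Activity was normalised to no-cell wells (complete cell-killing) and DMSO (no toxicity), and curves were fitted and classified.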
# TGFb SMAD3 inh = qHTS for Inhibitors of TGF-b; HepG2 CAGA-GFP TGF-b/SMAD3 reporter, GFP fluorescence, 18 h; TGF-beta stimulated, 500 pg/mL final; Potency, µM (highest dose often 46.1 µM), without a hit: at the top dose activity, negative = inhibition, most hits filed as inhibitors; 410,000 compounds, 1.2% hits; AID 588855, 2011; further: on the % scale 0 is the no-effect control and ±100 the full control effect; nearly all actives have a fitted effect of over 65% in size
#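 Using HEPG2 CAGA-GFP reporter cells at 1000 cells/well, we pinned test compounds, stimulated with recombinant TGF-beta (500 pg/mL final) and measured total well GFP after 18 h.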
# ATXN2 expr inh = Primary qHTS for Inhibitors of ATXN expression; HEK-293 ATXN2-luciferase reporter, luminescence, 24 h; Potency, µM (top dose mostly 57 µM), for inactives: at the highest dose activity change, negative = inhibition, most hits filed as inhibitors; 360,000 compounds, 0.72% hits; AID 1745845, 2022; further: on the % scale 0 is the no-effect control and ±100 the full control effect; nearly all actives have a fitted effect of over 55% in size
#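 ATXN2-luciferase reporter cells (luciferase flanked by upstream and downstream ATXN2 gene portions) were treated 24 h at 37 °C with compounds at up to 57 uM. SteadyGlo luminescence gave expression; GF-AFC fluorescence gave viability.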
# S2 tox = Viability Counterscreen for Primary qHTS for Inhibitors of ATXN expression; S2 cells (HEK-293 line with an ATXN2-luciferase reporter) viability, CellTiter-Fluor protease fluorescence, 24 h; Potency, µM (highest dose often 56.7 µM), usual class: cytotoxic; 400,000 compounds, 0.49% hits; further: nearly all actives have a fitted effect of over 40% in size
# HT1080NT lethal = qHTS for induction of synthetic lethality in tumor cells producing 2HG: qHTS for the HT-1080-NT fibrosarcoma cell line; 360,000 compounds, 1.6% hits; HT-1080-NT fibrosarcoma viability, CellTiter-Glo ATP luminescence, 48 h; Potency, µM (doses to about 46.1 µM), inactives show at the highest dose activity, negative = less viability, usual class: cytotoxic;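 further: NT is the 2HG producing partner of a matched IDH1 knockdown line; 0% = DMSO-treated cells and -100% = media-only wells without cells; nearly all actives have a fitted effect of over 55% in size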
#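 Toxicity toward the 2HG-producing NT line was scored as %Activity, normalised to DMSO and no-cell wells, from CellTiter-Glo luminescence after 48 hours' treatment.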
# Numbers without * were called inactive; i = inactive; ? = inconclusive; / = not tested or not shown; + = active, no number. Most compounds without a hit are left out; they make up all but 3.9% or so of the library. The call rests on the fitted dose curve; in most records, active means well fitted curve in the direction sought with a large enough effect; inconclusive means small, poorly fitted or top-dose-only effect, or another doubt; inactive means no such curve, though single readings can be large; an effect the other way counts as inactive or inconclusive. Potency means the concentration at half of the fitted maximal effect.
SMILES,HT1080 IDH1KD tx,HepG2 viability,TGFb SMAD3 inh,ATXN2 expr inh,S2 tox,HT1080NT lethal
CCN(CC)S(=O)(=O)c1cccc(C(=O)N/N=C/c2ccc([N+](=O)[O-])o2)c1,18µM*,-35%,?,-39%,i,?
CCN1C(=O)CS/C1=N\S(=O)(=O)c1ccc(Cl)cc1,-2%,16%,34%,-16%,i,-3%
C=C(C)COc1ccc(-c2nc(N)ncc2-c2ccc(Br)cc2)c(O)c1,-25%,-105%,16µM*,-8%,i,?
CCc1nc(Nc2ccc(OC)cc2OC)c2oc3ccccc3c2n1,15µM*,-29%,-20%,-30%,i,?
CC1(c2ccc([N+](=O)[O-])cc2)Nc2ccccc2S1 (stereo not given),21µM*,-14%,0%,11%,i,?
Cn1ccc2c(-c3ccc(C(F)(F)F)cc3)cc3c(c21)C1CCC3O1 (stereo not given),?,-26%,?,0%,i,?
COCCn1c(C)cc(C(=O)CSc2nnnn2C2CCCC2)c1C,-1%,-6%,-19%,14µM*,i,8%
COc1cc(/C=C/C(=O)CC(=O)/C=C/c2ccc(O)c(OC)c2)ccc1O,2.6µM*,-26%,?,?,i,?
COc1cc(/C=N/NC(=O)C(=O)/C=C2\NC3(CCCC3)Cc3ccccc32)ccc1O,-25%,-2%,-10%,-5%,?,-18%
COc1cccc(-c2cc(=O)c3cc(NC(=O)c4ccc(N(C)C)cc4)ccc3[nH]2)c1,0.73µM*,-19%,?,-32%,?,1.3µM*
O=C(Nc1ccc(F)c(Cl)c1)c1cc(S(=O)(=O)NCc2ccc3c(c2)OCO3)ccc1F,/,-13%,?,?,?,/
CN(Cc1cn(C)nc1-c1ccc(Oc2ccccc2)cc1)Cc1cnc2ccccn12,-20%,-65%,?,/,/,29µM*
CC1(C)Cc2c(sc(NC(=O)Cc3ccccc3)c2C#N)C(C)(C)N1,-16%,-2%,-1%,/,i,-16%
CCCCN(C)CCNC(=O)c1ccc2c(=O)n(CCc3ccccc3)c(=O)[nH]c2c1,/,-4%,1%,10%,i,/
CCc1ccc(CNC(=O)CCCn2ccc3cc(S(=O)(=O)N4CCCC4)ccc32)cc1,/,-30%,?,?,13µM*,/
Cc1ccc(S(=O)(=O)N2C[C@H]3N(C(=O)OC(C)C)N(C(=O)OC(C)C)C[C@H](OC(=O)NCC4CCCCC4)[C@@]3(O)C2)cc1,?,-39%,?,-38%,32µM*,21µM*
CC(=O)c1ccc(NC(=O)c2ccc([N+](=O)[O-])o2)cc1,18µM*,16µM*,13µM*,/,?,?
CCOC(=O)[C@@H](N)CCC(=O)N[C@@H](CSCc1ccccc1)C(=O)N[C@@H](C(=O)OCC)c1ccccc1,/,/,/,-2%,/,/
CC(=O)Nc1nnc(SCc2ccccc2F)s1,3%,2%,-14%,50%,i,4%
COC(=O)c1cc(=O)n(Cc2ccco2)c(=Nc2ccc(F)c(Cl)c2)s1,?,-98%,13µM*,28µM*,/,?
COc1ccc(-n2cc(CNCCc3ncc(C)[nH]3)c(-c3ccccc3Cl)n2)cc1,-2%,-17%,6%,-18%,?,-18%
CCCc1c(-c2cccc(Cl)c2)ncn1Cc1ccccc1OC,?,/,/,-35%,?,?
O=C(CCn1c(=O)c2cccn2c2cccnc21)N1CCN(c2ccccc2F)CC1,/,-1%,-17%,/,/,/
CCOc1ccc(NC(=O)CSc2nnc(CNC(=O)C34CC5CC(CC(C5)C3)C4)n2CC)cc1,/,-15%,-29%,-6%,i,/
O=[N+]([O-])c1cc(/C=N/n2c(-c3ccncc3)n[nH]c2=S)ccc1Cl,-14%,-14%,-18%,?,?,-9%
SMILES,HT1080 IDH1KD tx,HepG2 viability,TGFb SMAD3 inh,ATXN2 expr inh,S2 tox,HT1080NT lethal
Cc1ccccc1-c1csc(C(C)(O)c2ccccc2)n1 (stereo not given),-18%,-28%,-21%,-3%,i,-15%
N#Cc1c(NC(=O)c2cccc3ccccc23)sc2c1CCCC2,/,/,/,12%,/,/
CC(C(=O)O)c1ccc2c(c1)CC(=O)c1ccccc1S2 (stereo not given),/,/,/,?,i,/
CC(=O)C1=NN(c2ccccc2)C(c2cccs2)N1c1ccc(N(C)C)cc1 (stereo not given),2.5µM*,-53%,?,?,?,7.1µM*
Cc1nn(-c2ccccc2)c2nc(-c3cccs3)cc(C(=O)NN)c12,?,-29%,10µM*,?,i,?
Cc1ccc(C(=O)Nc2cccc(C(F)(F)F)c2)cc1-c1ccc2nc(NCCN3CCOCC3)ncc2c1,/,/,/,6.1µM*,/,/
O=C(CSC1=Nc2ccccc2C2CC=NN12)NCc1ccco1 (stereo not given),7.3µM*,1%,-14%,-12%,i,?
COc1cc(C(=S)N2CCN(c3cccc(Cl)c3)CC2)ccc1O,16µM*,-9%,-22%,-20%,i,?
CC1(C)Cc2c(sc(NC(=O)COc3cccc4ccccc34)c2C#N)C(C)(C)N1,15µM*,-147%,?,?,?,9.2µM*
O=C(C[C@H]1C(=O)N(CCc2ccccc2)C[C@@H]1Cc1ccccc1)Nc1ccccc1,-12%,-25%,11µM*,-26%,?,1%
Cc1ccc(C(=O)NCC(c2ccc3c(c2)OCO3)N2CCN(c3ccc(F)cc3)CC2)cc1 (stereo not given),/,-35%,?,?,?,/
COC(=O)c1ccc(CSc2nc3c([nH]c4ccccc43)c(=O)n2-c2cc(C)cc(C)c2)o1,/,-16%,8%,15%,i,/
O=C(CCl)Nc1ccc(N2CCCCCC2)cc1,18µM*,-47%,?,?,?,23µM*
O=C1NC(Cc2ccc(O)cc2)c2nc3ccc(F)cc3c(=O)n2-c2cc3ccccc3cc21 (stereo not given),16µM*,-28%,?,?,14µM*,12µM*
O=C(Nc1c(Cl)ccc2nsnc12)c1ccc(Br)o1,9%,-19%,-2%,/,i,7%
CCn1c2ccccc2c2cc(CN3CCN(Cc4ccc(OC)c(OC)c4)CC3)ccc21,/,-63%,?,/,/,/
Cc1ccc(Cc2c(-c3ccco3)nc3ccc(C)cn23)cc1,-29%,-53%,?,-12%,?,-18%
Cc1ccsc1/C=N/Nc1nc2ccccc2s1,-26%,-28%,-5%,130%,i,?
CCOC(=O)C1(Cc2cccc(OC)c2)CCN(Cc2cccn2-c2ccccn2)CC1,-24%,2%,3.2µM*,0%,i,-20%
CCc1ccc(-n2c(=O)c3sc4ccccc4c3n(CC(=O)N3CCCC3)c2=O)cc1,/,11%,-10%,2%,?,/

# High-throughput results as filed in PubChem.
